Reference: PubChem BioAssay (NCATS)
Records with an inconclusive call do not appear. Entries that show only a call come without a potency. Values without a mark were called inactive. Active and inactive are the calls of the source. Calls follow the shape of the dose curve; as a rule, active = well fitted curve in the direction sought with a large enough effect; inconclusive = small, poorly fitted or top-dose-only effect, or another doubt; inactive = no such curve, though single readings can be large; an effect the other way counts as inactive or inconclusive.

Legend:
[1] = biological target: Aldehyde dehydrogenase, mitochondrial (Homo sapiens) (UniProt P05091); assay: qHTS for Inhibitors of the Aldehyde Dehydrogenase Family (ALDH2) Primary screen (AID 2061308); settings: ALDH2 enzyme inhibition qHTS, 1536-well; series mostly up to 56 µM; also: nearly all actives have a fitted effect of over 55% in size
[2] = biological target: Retinaldehyde dehydrogenase 3 (Homo sapiens) (UniProt P47895); assay: qHTS for Inhibitors of the Aldehyde Dehydrogenase Family (ALDH1A3) Primary screen (AID 2061315); settings: ALDH inhibition qHTS; series mostly up to 56 µM

Row | SMILES | Potency [1] | Potency [2] | activity change, negative = inhibition [1] | activity change, negative = inhibition [2]
1 | O=S(=O)(c1cccc(-c2n[nH]c(=S)n2-c2ccccc2)c1)N1CCCC1 | inactive | inactive | – | –
2 | C=C1C(=O)O[C@@H]2C[C@H](C)[C@@H]3CC(=O)[C@H](O)[C@@]3(C)C[C@H]12 | inactive | inactive | – | –
3 | O=[S+]([O-])(Nc1ccccc1F)c1cccc(NC/C=C/c2ccccc2)c1 | inactive | inactive | – | –
4 | FC(F)(F)c1cc(-c2nc3ccccc3s2)cc(C(F)(F)F)c1 | inactive | inactive | – | –
5 | Cc1ccc(-c2ccc(=O)n(CC(=O)NCCc3ncc[nH]3)n2)cc1 | inactive | inactive | – | –
6 | C=CCNc1oc(-c2cccc3ccccc23)nc1C#N | inactive | inactive | – | –
7 | CC(=O)Nc1cccc(-c2csc(Nc3cc(C)ccn3)n2)c1 | inactive | inactive | – | –
8 | Cc1cc2c(s1)c1cnn(Cc3ccc(F)c(F)c3F)c(=O)c1n2C | inactive | inactive | – | –
9 | COc1ccccc1NS(=O)(=O)c1ccc2c(c1)CCC(=O)N2 | inactive | inactive | – | –
10 | Cc1ccc(S(=O)(=O)Nc2ccccc2C(=O)Nc2ccc(-c3ccccc3)nc2)cc1 | inactive | inactive | – | –
11 | O=C(CCc1ccccc1)Nc1ncnc2c1C(c1ccccc1)c1c(ccc3ccccc13)O2 (stereo not given) | inactive | inactive | – | –
12 | CC(C)COc1ccc(-c2csc(N3CCC(C(N)=O)CC3)n2)cc1 | inactive | inactive | – | –
13 | c1csc(CNc2ncnc3ccc(-c4ccc5c(c4)OCO5)cc23)n1 | inactive | inactive | – | –
14 | CCCn1c(C)nc2c(NC3CCN(Cc4ccccc4)CC3)nc(C)nc21 | inactive | inactive | – | –
15 | COc1ccc(C2Nc3ccccc3C(=O)N2Cc2ccco2)cc1COc1ccccc1C (stereo not given) | inactive | inactive | – | –
16 | O=C(NC(c1ccco1)c1cc(Cl)c2cccnc2c1O)c1ccc(F)c(F)c1 (stereo not given) | inactive | inactive | – | –
17 | Cc1nc(NC2CCCCC2)c2nc(-c3ccccc3)n(CCCN3CCCCC3C)c2n1 (stereo not given) | inactive | inactive | – | –
18 | C=CC(=O)Nc1cc(Nc2ncc(Cl)c(-c3c[nH]c4ccccc34)n2)c(OC)cc1N(C)CCN(C)C | inactive | inactive | – | –
19 | CCCCN(C)C(=O)Cn1nc(-c2ccc(OC)cc2)ccc1=O | inactive | inactive | – | –
20 | O=S(=O)(c1ccc2c(c1)OCCO2)N1CCN(S(=O)(=O)c2ccccn2)CC1 | inactive | inactive | – | –

Row | SMILES | Potency [1] | Potency [2] | activity change, negative = inhibition [1] | activity change, negative = inhibition [2]
21 | Cc1cccc(-n2cnc3cc(C(=O)N4CCCCCC4)ccc32)c1 | inactive | inactive | – | –
22 | CCNC(=O)c1ccc(-c2ccc3ncnc(N4CCOCC4)c3c2)o1 | inactive | inactive | – | –
23 | CC(C)CCC[C@@H](C)[C@H]1CC[C@H]2[C@@H]3CC=C4C[C@@H](OC(=O)NCCN(C)C)CC[C@]4(C)[C@H]3CC[C@]12C | inactive | inactive | – | –
24 | NC(=O)C1CCN(c2nc(-c3ccc(Br)cc3)cs2)CC1 | inactive | inactive | – | –
25 | Cc1cccc(CNc2ccnc(-c3ccccc3C)n2)c1 | inactive | inactive | – | –
26 | N#Cc1c(-c2ccccc2C(F)(F)F)nc2ccccc2c1NCc1ccc(-c2cccnc2)cc1 | inactive | inactive | – | –
27 | Cc1ccsc1CNc1ncnc2ccc(-c3c(C)noc3C)cc12 | inactive | inactive | – | –
28 | COc1ccc(C[C@H](C(=O)O)N2C(=O)c3ccc(C(=O)O)cc3C2=O)cc1 | inactive | inactive | – | –
29 | Clc1cccc(-c2nc(-c3ccc(-c4nn[nH]n4)cc3)no2)c1 | inactive | inactive | – | –
30 | Cc1cc(-c2nnc3n2CCCCC3)c(C)n1-c1cccc(C(F)(F)F)c1 | inactive | inactive | – | –
31 | COc1ccc(Nc2nn3c(=O)c4ccccc4nc3s2)cc1 | inactive | inactive | – | –
32 | COc1cccc(C)c1NC(=O)C(OC(=O)CNC(=O)c1ccccc1)c1ccccc1 (stereo not given) | inactive | inactive | – | –
33 | CC1OC2OC3C(OCC(O)C3O)OC(=O)C34CCC(C)(C)CC3C3=CCC5C6(C)CC(O)C(OC7OC(CO)C(O)C(O)C7OC7OCC(OC(=O)CC(C)(O)CC(=O)OC1C(OC1OCC(O)C(O)C1O)C2O)C(O)C7O)C(C)(CO)C6CCC5(C)C3(C)CC4O (stereo not given) | inactive | inactive | – | –
34 | Cc1nc(NCc2ccccc2)c2nc(-c3ccccc3)n(C(C)CN(C)C)c2n1 (stereo not given) | inactive | inactive | – | –
35 | CCC1=CC2CN(C1)Cc1c([nH]c3ccccc13)[C@@](C(=O)OC)(c1cc3c(cc1OC)N(C)[C@H]1[C@@](O)(C(=O)OC)[C@H](OC(C)=O)[C@]4(CC)C=CCN5CC[C@]31[C@@H]54)C2 (stereo not given in full) | inactive | inactive | – | –
36 | C[C@@H]1O[C@@H](O[C@H]2[C@H](OC(=O)[C@]34CCC(C)(C)C[C@H]3C3=CCC5[C@@]6(C)C[C@H](O)[C@H](O[C@@H]7O[C@H](CO)[C@@H](O)[C@H](O)[C@H]7O)[C@](CO)(C(=O)O)C6CC[C@@]5(C)[C@]3(C)C[C@H]4O)OC[C@H](O)[C@@H]2O)[C@H](O)[C@H](O)[C@H]1O[C@@H]1OC[C@@H](O)[C@H](O[C@@H]2OC[C@](O)(CO)[C@H]2O)[C@H]1O (stereo not given in full) | – | – | 7.32% [at 11.2 µM] | 18.8% [at 11.2 µM]
37 | O=C(Cc1ccc(Cl)c(Cl)c1)Nc1ccc([S+](=O)([O-])Nc2ccc([N+](=O)[O-])cc2)cc1 | inactive | inactive | – | –
38 | O=C(O)c1cccc2c1C(=O)N(c1ccccc1)C2 | inactive | inactive | – | –
39 | COC(=O)c1ccc(OC(C)=O)c2ncccc12 | inactive | inactive | – | –
40 | COc1ccc(C(=O)N(Cc2ccccc2)Cc2ccccc2)cc1COc1ccc(NC(C)=O)cc1 | inactive | inactive | – | –
